# Only some compounds are listed: those with a hit (about 2.3% of all), similar ones and a draw of the others.
# Kir21 block: inhibitors of mouse Kir2.1 inward-rectifier potassium channel; Inward rectifier potassium channel 2 (Mus musculus), P35561; 310,000 compounds, 0.85% hits; HEK293-Kir2.1, FluxOR thallium flux fluorescence; stronger effect = lower value; B-score at 10 µM;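 active = fluorescence ratio B-score at or below minus 3 SD of library scores, with starting-brightness B-score within 2 SD, cut at about -4.2 in these data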;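 note: channel flux triggered by added potassium and thallium sulfate stimulus; B-score of peak minus minimum fluorescence over baseline after thallium stimulus; more negative B-score means stronger Kir2.1 block with less thallium influx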
# Target sequence (P35561 whole entry, looked up): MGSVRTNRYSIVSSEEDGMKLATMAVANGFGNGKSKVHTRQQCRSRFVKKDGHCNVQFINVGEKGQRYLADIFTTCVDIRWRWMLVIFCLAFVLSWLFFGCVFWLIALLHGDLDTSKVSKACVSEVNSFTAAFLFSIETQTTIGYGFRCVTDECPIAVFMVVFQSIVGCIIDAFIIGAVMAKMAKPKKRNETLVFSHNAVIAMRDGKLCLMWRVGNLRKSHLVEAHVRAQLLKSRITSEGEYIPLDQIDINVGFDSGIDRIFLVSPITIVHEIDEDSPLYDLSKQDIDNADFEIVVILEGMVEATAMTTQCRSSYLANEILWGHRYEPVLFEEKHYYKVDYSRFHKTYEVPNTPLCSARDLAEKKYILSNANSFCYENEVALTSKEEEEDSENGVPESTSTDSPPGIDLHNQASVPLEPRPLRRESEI
# Rce1 inh: yeast Rce1p protease inhibitors, primary screen, biochemical, fluorescence, cell-free homogeneous; 290,000 compounds, 0.27% hits; yeast membranes, quenched prenylated peptide cleavage fluorescence; calls only; CAAX prenyl protease 2 (Saccharomyces cerevisiae (strain ATCC 204508 / S288c)), Q03530; AID 2563, 2010;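 active = fall in fluorescence gain of 50% or more versus controls, with final raw signal at or below 3038400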;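 note: plate controls were neutral control wells for no effect and wells lacking membranes for full effect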
# FID counter: compounds displacing fluorescent DNA intercalator, primary screen, artefact control for HCV NS3 helicase inhibitor project, biochemical, FID fluorescence. inhibition, % at 7.9 µM. 290,000 compounds, 0.17% hits. DNA fluorescent intercalator displacement; in the data active = inhibition above about 37%;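 note: 0% = vehicle and 100% = reference compound; higher means more ethidium bromide displaced from hairpin DNA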
# PfM18AAP inh-1: PfM18AAP inhibitors, malaria aminopeptidase, primary screen, biochemical, QFRET, recombinant enzyme; H-Glu-NHMec fluorogenic cleavage; inhibition, % at 7.35 µM; 290,000 compounds, 1.2% hits; AID 1822, 2009;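 active = inhibition above the campaign mean inhibition over all tested compounds plus 3 SD, cut at about 28% in these data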;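 note: 0% = plate median of test compound wells and 100% = 2 mM ZnCl2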
# PfM18AAP inh-2: PfM18AAP inhibitors, malaria aminopeptidase, confirmation, biochemical, QFRET, recombinant enzyme, triplicate; shares compounds with PfM18AAP inh-1; inhibition, % at 7.35 µM; 2,400 compounds, 28% hits; H-Glu-NHMec fluorogenic cleavage;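 active = mean inhibition over replicate wells above the hit cutoff set for the earlier primary screen, cut at about 29% in these data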;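 note: 0% = median of test compound wells and 100% = 2 mM ZnCl2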
# CTSL1 confirm: cathepsin L1 inhibitors, retest, confirmation, counter-screen for PFM18AAP inhibitor project, biochemical, QFRET, triplicate. shares compounds with PfM18AAP inh-1. purified cathepsin L1, Z-Leu-Arg-MCA fluorescence. inhibition, % at 5.96 µM. 2,400 tested, under 10 active;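 active = average inhibition across replicates above the hit cutoff set in the earlier primary screen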;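 note: 0% = median of test compound wells and 100% = Z-Phe-Ala-diazomethylketone 1 µM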
# * hit, by the source's call; i = inactive; . = not tested or not shown; + = active, no number.
SMILES,Kir21 block,Rce1 inh,FID counter,PfM18AAP inh-1,PfM18AAP inh-2,CTSL1 confirm
COc1ccc(CCNC(=O)c2cc3c(=O)n4ccccc4nc3n(CCN3CCOCC3)c2=N)cc1,-0.83,i,-7,6,.,.
CCOC(=O)Nc1ccc(S(=O)(=O)Nn2cnnc2)cc1,0.52,i,4,41*,47*,-1
CN1CCN(S(=O)(=O)c2cccs2)CC1,1.6,i,1,5,.,.
CCC(/C=C1\Sc2ccc(OC)cc2N1CCO)=C\c1sc2ccc(OC)cc2[n+]1CCO,.,.,-44,34*,-4,4
COCCn1c(=N)c(C(=O)NCc2ccco2)cc2c(=O)n3cc(C)ccc3nc21,-1.3,i,-1,23,.,.
CCOC(=O)c1nn(-c2ccc(C)cc2)c(=O)cc1OCC(=O)N1CCN(c2ccccc2)CC1,1.1,i,.,.,.,.
CCN1CCc2nc3sc(C(=O)N4CCc5ccccc5C4)c(N)c3cc2C1,-1.1,i,-4,35*,-10,-1
CCOc1ccc(-c2cccc(NC(=O)c3cccs3)c2)nn1,0.12,i,.,.,.,.
COc1cc(/C(C)=N/N2CCN(c3ccccc3OC)CC2)ccc1O,0.1,i,-22,15,.,.
O=S(=O)(Nn1cnnc1)c1ccccc1,1.2,i,4,37*,61*,1
Oc1ccc(NCc2ccccc2OCc2ccccc2)cc1,-1.9,i,0,49*,-21,-2
COC(=O)c1ccc(NC(=O)CSc2nn3c(=O)c(C)nnc3s2)cc1,0.49,i,-5,-12,.,.
Cc1cccc(OCCCCCn2ccnc2)c1C,-1.3,i,2,4,.,.
COc1cccc(NC(=O)C(OC(=O)/C=C/c2ccc3c(c2)OCO3)c2ccccc2)c1 (configuration not stated),0.28,i,-6,32*,-38,-7
COc1cccc(C(=O)NCC(=O)N/N=C/c2ccc3c(c2)OCO3)c1,-0.82,i,-6,1,.,.
Nn1cnnc1N/N=C/c1ccc(F)cc1,0.41,i,0,42*,-21,-2
C/C(=N\Nc1nc(Cl)c(Cl)cc1Cl)c1ccc(S(=O)(=O)NCc2ccco2)cc1,-0.79,i,-4,49*,-54,7
N#CCCN(C(=O)COC(=O)CNC(=O)c1cccs1)c1ccc(F)cc1,0.4,i,.,.,.,.
CCN1CCN(C(=O)c2ccc(Cl)c(S(=O)(=O)N3CCCCC3)c2)CC1,-0.69,i,-1,0,.,.
CCN1CCN(C(=O)c2nn(C)c3c2CS(=O)(=O)c2ccccc2-3)CC1,-2.1,i,0,5,.,.
O=C1NC(=O)/C(=C\c2ccc(O)cc2O)S1,1.2,i,-1,90*,86*,2
Cc1cccc(C(=O)NC(=S)Nc2ccccc2C(=O)O)c1,-0.14,i,-4,4,.,.
O=C(CCN1CCCC1)Nc1ccc(Br)cc1,1.4,i,2,-2,.,.
O=C(Nc1ccc(S(=O)(=O)N2CCCC2)cc1)c1c(F)cccc1F,1.1,i,-7,-15,.,.
Cc1c(C)n(CCc2ccccc2)c2ncnc(NN)c12,-0.8,i,-17,44*,4,2
SMILES,Kir21 block,Rce1 inh,FID counter,PfM18AAP inh-1,PfM18AAP inh-2,CTSL1 confirm
Cc1ccc(NC(=S)NNc2ccc([N+](=O)[O-])cc2S(=O)(=O)Nc2ccccc2C(=O)O)cc1C,-0.63,i,4,59*,-7,-5
COc1ccccc1NS(=O)(=O)c1cc(NC(C)=O)ccc1N1CCCCC1,-2.6,i,-15,8,.,.
O=C(Nc1ccc(F)cc1)Nn1cnnc1,-0.12,i,-4,58*,46*,-4
Cc1sc(-n2c(C)cc(/C=N/n3cnnc3)c2C)c(C#N)c1C,-0.02,i,-11,36*,27,1
COCCN1C=C(C(=O)OC)C(c2ccc3c(c2)OCO3)C(C(=O)OC)=C1,-1.4,i,-12,38*,-6,0
N#CC1=C(N)SC(N)=C(C#N)C1Cc1ccccc1,-0.79,i,-2,43*,-9,1
CCN(CC)S(=O)(=O)c1cccc(NC(=O)CCNC(=O)NC23CC4CC(CC(C4)C2)C3)c1,0.79,i,.,.,.,.
CCC/C=N/Nc1nnc(Cc2ccc(OC)c(OC)c2)c(=O)[nH]1,1.4,i,-33,32*,-29,-5
COc1cc(/C=N/Nc2ncc(C(F)(F)F)cc2Cl)cc(OC)c1O,-1.5,i,-12,35*,31*,2
O=C(NCC1CCCO1)C1CCCN(S(=O)(=O)c2ccc(Br)cc2)C1 (configuration not stated),1.4,i,-29,32*,-52,-1
Cc1cnc(SCCc2ccncc2)nc1C,0.54,i,2,62*,-8,-1
O=C(O)C(c1ccccc1)N1C(=O)/C(=C\c2ccc(O)c(O)c2)SC1=S (configuration not stated),-0.02,i,-9,49*,28*,-2
Cc1cc(C)c(C#N)c(N2CCN(Cc3ccc4c(c3)OCO4)CC2)n1,-2.2,i,-6,-7,.,.
COc1cc(C2Nc3cccc4cccc(c34)N2)ccc1O,0.09,i,5,46*,15,-1
CC(=O)NC(CC(=O)NNC(=O)c1cc2ccccc2cc1O)c1ccccc1 (configuration not stated),-0.63,i,-51,32*,-16,1
Cc1cc(C)cc(Nc2ccc(C(=O)O)cc2N)c1,-1.6,+,-12,41*,-21,-3
CCn1c(SCC(=O)c2ccc(Cl)cc2)nnc1-c1cccs1,0.89,i,-18,0,.,.
Cc1ccc(-n2nc3ccc(N)cc3n2)cc1Cl,-0.1,i,2,32*,-42,-1
O=c1[nH]c2ccccc2c(O)c1O,-0.14,i,8,46*,5,-3
CCCNC(=O)CN1C(=O)COc2ccc(S(=O)(=O)N3CC(C)CC(C)C3)cc21 (configuration not stated),-0.31,i,-29,6,.,.
Cc1occc1C(=O)NNC1=CC(=O)CC(C)(C)C1,-0.51,i,-5,55*,30*,4
COc1ccc(C(=O)Nc2nnc(SCC(=O)NCc3ccco3)s2)c(OC)c1,1.7,i,-19,6,.,.
Cc1onc(-c2c(Cl)cccc2Cl)c1NC(=O)NNc1ccccn1,-0.46,.,-4,40*,13,3
COc1ccccc1NC(=O)C(C)NC(c1ccccc1)c1ccccc1 (configuration not stated),-0.06,i,-28,-14,.,.
O=C(/C=C/c1ccc(F)cc1)N1CC[C@@]2(O)CCCC[C@H]2C1,-0.79,i,-16,-1,.,.
CNCCC(Oc1ccc(C(F)(F)F)cc1)c1ccccc1 (configuration not stated),-2.6,i,15,2,.,.

# Assay outcomes from PubChem BioAssay.
